This note sets out measurements from PMC7862700, “An all-to-all approach to the identification of sequence-specific readers for epigenetic DNA modifications on cytosine”.

Common to all, as to assay: DAPPL (digital affinity profiling via proximity ligation, sequencing); 10 mM Tris-HCl pH 7.5, 50 mM NaCl, 1 mM DTT, 4% glycerol, room temperature, 30 min; GST-TFs on glutathione beads, 16-mer random dsDNA library, 0.1% formaldehyde crosslink after washing; high values mean tight binding
In one assay the target is T1, FLI1 (Homo sapiens, UniProt Q01543 1-452).
T1 sequence: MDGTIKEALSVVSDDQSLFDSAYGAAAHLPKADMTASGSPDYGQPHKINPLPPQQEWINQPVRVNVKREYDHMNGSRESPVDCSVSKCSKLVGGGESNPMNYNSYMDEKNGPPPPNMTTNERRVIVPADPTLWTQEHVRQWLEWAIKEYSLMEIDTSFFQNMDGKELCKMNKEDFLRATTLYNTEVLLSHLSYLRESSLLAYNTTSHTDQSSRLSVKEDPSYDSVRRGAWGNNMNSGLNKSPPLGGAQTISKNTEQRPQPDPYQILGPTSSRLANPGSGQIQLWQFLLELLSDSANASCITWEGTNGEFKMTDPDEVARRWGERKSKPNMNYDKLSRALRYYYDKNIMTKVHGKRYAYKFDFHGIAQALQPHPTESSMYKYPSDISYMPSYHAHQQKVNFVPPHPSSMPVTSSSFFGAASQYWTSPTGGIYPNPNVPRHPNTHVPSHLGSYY
The conditions noted are these: protein: recombinant; tags: N-terminal GST; dsDNA, one strand shown. The essentials:
(§1)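 A tag-only sample was pooled with DNA-barcoded human transcription factors that had been expressed in yeast as GST fusions and captured on glutathione beads. The pools were incubated for 30 min at room temperature with 200 nmole of a random double-stranded 16-mer DNA library in Tris/NaCl/DTT/glycerol buffer, then washed, crosslinked with 0.1% formaldehyde, proximity-ligated (BsaI/T4 ligase, 1 h, 37 °C), PCR-amplified and sequenced on an Illumina NextSeq500. Binding signal is each hexamer's read frequency for a factor divided by its frequency for the tag-only sample.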

A further assay deals with T2, ELK1 (Homo sapiens, UniProt P19419 1-428).
T2 sequence: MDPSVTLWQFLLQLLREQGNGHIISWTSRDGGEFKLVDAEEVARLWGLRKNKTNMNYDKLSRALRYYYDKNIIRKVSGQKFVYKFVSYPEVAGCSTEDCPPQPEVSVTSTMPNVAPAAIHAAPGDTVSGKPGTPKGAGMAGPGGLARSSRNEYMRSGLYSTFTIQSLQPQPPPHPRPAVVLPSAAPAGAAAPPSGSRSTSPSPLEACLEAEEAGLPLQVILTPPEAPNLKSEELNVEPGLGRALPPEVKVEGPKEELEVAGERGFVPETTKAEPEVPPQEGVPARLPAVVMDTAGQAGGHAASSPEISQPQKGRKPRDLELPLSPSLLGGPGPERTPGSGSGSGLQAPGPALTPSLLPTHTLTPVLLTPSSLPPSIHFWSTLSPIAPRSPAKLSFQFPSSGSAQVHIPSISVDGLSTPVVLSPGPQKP
Conditions: protein: recombinant; tags: N-terminal GST; dsDNA, one strand shown. The essentials: as §1

A further assay deals with T3, GABPA (Homo sapiens, UniProt Q06546 1-454).
T3 sequence: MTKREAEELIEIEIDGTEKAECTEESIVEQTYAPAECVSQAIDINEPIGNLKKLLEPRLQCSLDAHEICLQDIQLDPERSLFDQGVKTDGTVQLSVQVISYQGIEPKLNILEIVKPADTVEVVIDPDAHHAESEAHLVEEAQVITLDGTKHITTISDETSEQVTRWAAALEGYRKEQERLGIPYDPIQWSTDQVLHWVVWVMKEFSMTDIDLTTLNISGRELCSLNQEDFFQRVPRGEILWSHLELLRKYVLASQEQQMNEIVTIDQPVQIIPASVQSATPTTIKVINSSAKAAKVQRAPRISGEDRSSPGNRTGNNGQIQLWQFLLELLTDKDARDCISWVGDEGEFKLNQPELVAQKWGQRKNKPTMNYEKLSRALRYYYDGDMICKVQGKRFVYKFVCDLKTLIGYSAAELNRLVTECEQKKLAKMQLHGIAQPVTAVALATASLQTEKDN
Conditions: protein: recombinant; tags: N-terminal GST; dsDNA, one strand shown. The essentials:
as §1

For the next assay, the target named is T4, ERG (Homo sapiens, UniProt P11308 1-479).
T4 sequence: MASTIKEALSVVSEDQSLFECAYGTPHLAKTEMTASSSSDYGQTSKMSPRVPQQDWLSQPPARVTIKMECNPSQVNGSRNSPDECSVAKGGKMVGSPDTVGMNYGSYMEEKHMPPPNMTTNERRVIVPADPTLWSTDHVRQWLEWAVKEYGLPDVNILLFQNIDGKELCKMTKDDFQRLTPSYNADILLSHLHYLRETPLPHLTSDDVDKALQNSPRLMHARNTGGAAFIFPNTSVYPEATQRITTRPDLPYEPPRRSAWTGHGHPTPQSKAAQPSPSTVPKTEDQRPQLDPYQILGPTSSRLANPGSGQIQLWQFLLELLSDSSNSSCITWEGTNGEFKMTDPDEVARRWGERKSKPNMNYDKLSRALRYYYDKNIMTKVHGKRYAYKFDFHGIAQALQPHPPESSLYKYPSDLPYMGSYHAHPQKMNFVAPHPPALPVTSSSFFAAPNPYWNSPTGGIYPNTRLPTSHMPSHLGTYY
Conditions: protein: recombinant; tags: N-terminal GST; dsDNA, one strand shown. The essentials: as §1

The target in a further assay is ELF1 (Homo sapiens, UniProt P32519 1-619). The conditions noted are these: protein: recombinant; tags: N-terminal GST; dsDNA, one strand shown. The essentials:
as §1

The next assay has as its target T5, EHF (Homo sapiens, UniProt Q9NZC4 1-300).
T5 sequence: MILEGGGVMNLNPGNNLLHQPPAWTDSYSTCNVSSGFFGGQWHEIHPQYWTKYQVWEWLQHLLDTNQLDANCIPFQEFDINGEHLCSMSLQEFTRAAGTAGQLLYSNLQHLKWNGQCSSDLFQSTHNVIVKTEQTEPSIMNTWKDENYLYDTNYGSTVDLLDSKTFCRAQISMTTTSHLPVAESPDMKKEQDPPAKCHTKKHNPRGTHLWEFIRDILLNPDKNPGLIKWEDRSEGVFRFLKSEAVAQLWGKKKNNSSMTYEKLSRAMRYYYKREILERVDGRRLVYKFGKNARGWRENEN
Conditions: protein: recombinant; tags: N-terminal GST; dsDNA, one strand shown. The essentials: as §1

The target of a further assay is SPI1 (Homo sapiens, UniProt P17947 1-270). The conditions noted are these: protein: recombinant; tags: N-terminal GST; dsDNA, one strand shown. The essentials: as §1
The next assay concerns the target SPIB (Homo sapiens, UniProt Q01892 1-262). Conditions: protein: recombinant; tags: N-terminal GST; dsDNA, one strand shown. The essentials: as §1
In a further assay the target is T6, ELK3 (Homo sapiens, UniProt P41970 1-407).
T6 sequence: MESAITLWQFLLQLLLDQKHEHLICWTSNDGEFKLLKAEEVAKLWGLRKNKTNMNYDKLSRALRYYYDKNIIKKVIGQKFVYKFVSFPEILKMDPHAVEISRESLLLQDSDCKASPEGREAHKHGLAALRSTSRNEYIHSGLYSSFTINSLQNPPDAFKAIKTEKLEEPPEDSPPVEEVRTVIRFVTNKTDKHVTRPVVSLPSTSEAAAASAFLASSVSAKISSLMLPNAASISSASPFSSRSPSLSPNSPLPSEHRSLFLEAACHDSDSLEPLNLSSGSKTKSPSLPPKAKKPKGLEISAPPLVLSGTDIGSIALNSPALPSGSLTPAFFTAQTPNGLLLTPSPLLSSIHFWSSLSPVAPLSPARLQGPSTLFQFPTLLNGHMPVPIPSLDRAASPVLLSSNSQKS
The conditions noted are these: protein: recombinant; tags: N-terminal GST; dsDNA, one strand shown. The essentials: as §1

For the next assay, the target named is T7, FEV (Homo sapiens, UniProt Q99581 1-238).
T7 sequence: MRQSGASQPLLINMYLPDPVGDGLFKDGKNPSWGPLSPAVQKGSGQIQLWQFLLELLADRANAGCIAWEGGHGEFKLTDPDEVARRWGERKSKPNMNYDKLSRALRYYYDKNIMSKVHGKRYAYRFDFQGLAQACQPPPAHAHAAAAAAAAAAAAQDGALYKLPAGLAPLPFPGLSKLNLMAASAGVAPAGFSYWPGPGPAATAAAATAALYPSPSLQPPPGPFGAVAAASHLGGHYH
Conditions: protein: recombinant; tags: N-terminal GST; dsDNA, one strand shown. A digest of the protocol:
as §1

The next assay has as its target ETV5 (Homo sapiens, UniProt P41161 1-510). The conditions noted are these: protein: recombinant; tags: N-terminal GST; dsDNA, one strand shown. A digest of the protocol:
as §1

The target of the next assay is HSF1 (Homo sapiens, UniProt Q00613 1-529). The conditions noted are these: protein: recombinant; tags: N-terminal GST; chain copies: 3; dsDNA, one strand shown. A digest of the protocol:
as §1

The target in the next assay is T8, SPIC (Homo sapiens, UniProt Q8N5J4 1-248).
T8 sequence: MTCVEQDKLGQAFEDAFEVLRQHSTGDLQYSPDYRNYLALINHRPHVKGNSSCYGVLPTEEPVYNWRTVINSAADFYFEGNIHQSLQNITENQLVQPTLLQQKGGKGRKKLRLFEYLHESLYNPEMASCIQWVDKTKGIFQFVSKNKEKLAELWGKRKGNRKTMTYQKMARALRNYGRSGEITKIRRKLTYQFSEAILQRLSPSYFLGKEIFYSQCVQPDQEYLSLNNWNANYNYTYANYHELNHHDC
The conditions noted are these: protein: recombinant; tags: N-terminal GST; dsDNA, one strand shown. The essentials: as §1

The target of the next assay is ELF4 (Homo sapiens, UniProt Q99607 1-663). The conditions noted are these: protein: recombinant; tags: N-terminal GST; dsDNA, one strand shown. The essentials: as §1
For a further assay, the target named is T9, ELK4 (Homo sapiens, UniProt P28324-2 1-405).
T9 sequence: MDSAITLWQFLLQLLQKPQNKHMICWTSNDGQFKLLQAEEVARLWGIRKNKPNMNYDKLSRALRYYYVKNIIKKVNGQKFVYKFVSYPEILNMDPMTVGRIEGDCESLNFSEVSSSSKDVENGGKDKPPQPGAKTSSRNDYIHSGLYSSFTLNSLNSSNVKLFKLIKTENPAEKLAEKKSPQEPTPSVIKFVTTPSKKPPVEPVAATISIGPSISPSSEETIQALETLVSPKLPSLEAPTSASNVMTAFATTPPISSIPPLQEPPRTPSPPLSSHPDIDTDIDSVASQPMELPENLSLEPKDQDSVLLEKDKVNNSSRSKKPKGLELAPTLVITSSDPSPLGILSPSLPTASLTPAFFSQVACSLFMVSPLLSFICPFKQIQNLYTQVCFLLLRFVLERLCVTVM
The conditions noted are these: protein: recombinant; tags: N-terminal GST; dsDNA, one strand shown. The essentials: as §1

A further assay addresses T10, ETV2 (Homo sapiens, UniProt O00321 1-342).
T10 sequence: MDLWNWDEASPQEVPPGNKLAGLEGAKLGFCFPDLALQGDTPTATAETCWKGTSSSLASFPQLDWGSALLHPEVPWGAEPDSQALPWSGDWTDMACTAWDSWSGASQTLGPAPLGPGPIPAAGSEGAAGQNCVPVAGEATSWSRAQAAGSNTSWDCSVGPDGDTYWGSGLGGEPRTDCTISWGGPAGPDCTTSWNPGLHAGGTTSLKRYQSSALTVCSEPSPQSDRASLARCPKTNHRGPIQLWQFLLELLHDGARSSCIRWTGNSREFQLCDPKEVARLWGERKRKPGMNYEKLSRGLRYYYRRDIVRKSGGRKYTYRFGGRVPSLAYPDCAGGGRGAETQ
The conditions noted are these: protein: recombinant; tags: N-terminal GST; dsDNA, one strand shown. The essentials:
as §1

The target in the next assay is T11, ELF3 (Homo sapiens, UniProt P78545 1-371).
T11 sequence: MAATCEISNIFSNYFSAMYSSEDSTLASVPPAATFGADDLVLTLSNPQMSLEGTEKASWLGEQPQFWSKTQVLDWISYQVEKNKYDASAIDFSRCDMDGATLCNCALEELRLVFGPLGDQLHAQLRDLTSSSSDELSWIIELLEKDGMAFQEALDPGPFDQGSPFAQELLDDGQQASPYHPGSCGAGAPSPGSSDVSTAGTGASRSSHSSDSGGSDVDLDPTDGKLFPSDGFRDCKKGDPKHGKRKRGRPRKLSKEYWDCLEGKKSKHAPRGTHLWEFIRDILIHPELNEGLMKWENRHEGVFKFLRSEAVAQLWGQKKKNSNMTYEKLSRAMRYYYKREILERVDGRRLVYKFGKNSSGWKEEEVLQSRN
The conditions noted are these: protein: recombinant; tags: N-terminal GST; dsDNA, one strand shown. The essentials:
as §1

The next assay deals with CRX (Homo sapiens, UniProt O43186 1-299). The conditions noted are these: protein: recombinant; tags: N-terminal GST; dsDNA, one strand shown. A digest of the protocol: as §1
In a further assay the target is ETV1 (Homo sapiens, UniProt P50549 1-477). The conditions noted are these: protein: recombinant; tags: N-terminal GST; dsDNA, one strand shown. A digest of the protocol: as §1
Chain of ETV1 (P50549 whole entry): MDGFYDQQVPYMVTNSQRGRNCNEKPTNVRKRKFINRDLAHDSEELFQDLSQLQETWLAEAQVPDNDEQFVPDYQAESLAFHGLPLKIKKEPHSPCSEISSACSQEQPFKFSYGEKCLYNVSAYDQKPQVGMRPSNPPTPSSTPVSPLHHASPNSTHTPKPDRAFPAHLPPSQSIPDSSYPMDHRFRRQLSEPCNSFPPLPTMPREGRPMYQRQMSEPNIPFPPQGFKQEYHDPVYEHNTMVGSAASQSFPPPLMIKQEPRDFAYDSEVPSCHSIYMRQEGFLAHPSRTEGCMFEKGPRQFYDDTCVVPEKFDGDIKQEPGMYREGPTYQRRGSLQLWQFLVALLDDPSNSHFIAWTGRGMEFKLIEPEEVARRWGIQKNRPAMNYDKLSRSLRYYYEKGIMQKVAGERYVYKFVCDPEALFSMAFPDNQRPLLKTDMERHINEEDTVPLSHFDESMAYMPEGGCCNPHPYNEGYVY

Chain of ETV5 (P41161 whole entry): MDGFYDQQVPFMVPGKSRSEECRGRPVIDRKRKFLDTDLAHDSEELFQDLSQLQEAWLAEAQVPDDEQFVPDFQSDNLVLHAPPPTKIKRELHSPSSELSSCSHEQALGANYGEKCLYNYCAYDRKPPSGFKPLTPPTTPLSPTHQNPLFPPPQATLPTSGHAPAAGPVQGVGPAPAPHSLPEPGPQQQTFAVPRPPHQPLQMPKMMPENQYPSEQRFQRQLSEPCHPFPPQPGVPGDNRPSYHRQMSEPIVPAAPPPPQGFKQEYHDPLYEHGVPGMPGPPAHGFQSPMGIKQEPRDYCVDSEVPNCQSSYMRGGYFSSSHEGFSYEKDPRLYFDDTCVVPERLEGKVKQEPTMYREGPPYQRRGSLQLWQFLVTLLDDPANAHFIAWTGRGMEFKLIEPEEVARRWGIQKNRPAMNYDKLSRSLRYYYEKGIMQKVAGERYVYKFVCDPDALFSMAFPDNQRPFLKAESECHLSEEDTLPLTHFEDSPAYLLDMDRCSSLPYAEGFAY
Chain of HSF1 (Q00613 whole entry): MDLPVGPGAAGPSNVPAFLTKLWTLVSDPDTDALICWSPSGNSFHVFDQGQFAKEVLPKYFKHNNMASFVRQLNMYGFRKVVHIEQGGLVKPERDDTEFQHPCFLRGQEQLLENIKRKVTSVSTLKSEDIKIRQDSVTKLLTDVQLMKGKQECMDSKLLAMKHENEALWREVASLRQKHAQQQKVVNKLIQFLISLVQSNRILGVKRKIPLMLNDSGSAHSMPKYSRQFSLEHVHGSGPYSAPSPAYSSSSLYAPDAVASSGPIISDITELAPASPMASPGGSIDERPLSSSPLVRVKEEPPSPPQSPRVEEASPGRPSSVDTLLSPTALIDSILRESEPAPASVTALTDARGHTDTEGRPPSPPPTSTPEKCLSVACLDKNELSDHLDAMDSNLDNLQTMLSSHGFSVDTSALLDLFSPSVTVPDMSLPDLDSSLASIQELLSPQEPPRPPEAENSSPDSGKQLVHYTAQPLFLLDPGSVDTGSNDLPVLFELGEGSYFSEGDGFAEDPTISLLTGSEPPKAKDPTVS
Chain of ELF1 (P32519 whole entry): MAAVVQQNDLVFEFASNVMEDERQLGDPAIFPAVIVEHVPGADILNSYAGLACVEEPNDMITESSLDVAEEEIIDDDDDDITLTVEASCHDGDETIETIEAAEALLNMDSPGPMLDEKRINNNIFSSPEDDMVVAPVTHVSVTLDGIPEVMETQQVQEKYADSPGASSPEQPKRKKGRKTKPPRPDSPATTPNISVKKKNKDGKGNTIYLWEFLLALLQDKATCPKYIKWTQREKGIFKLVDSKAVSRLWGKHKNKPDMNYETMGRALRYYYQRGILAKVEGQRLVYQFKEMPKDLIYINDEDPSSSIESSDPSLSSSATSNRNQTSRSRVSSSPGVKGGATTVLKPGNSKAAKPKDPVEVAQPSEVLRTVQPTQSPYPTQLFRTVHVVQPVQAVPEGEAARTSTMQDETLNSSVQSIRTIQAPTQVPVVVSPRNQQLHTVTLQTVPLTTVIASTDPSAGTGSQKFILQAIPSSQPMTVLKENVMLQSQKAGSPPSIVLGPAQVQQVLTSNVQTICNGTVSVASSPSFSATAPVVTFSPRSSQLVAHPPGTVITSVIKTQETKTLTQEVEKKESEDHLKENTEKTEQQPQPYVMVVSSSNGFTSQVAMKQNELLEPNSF
Chain of ELF4 (Q99607 whole entry): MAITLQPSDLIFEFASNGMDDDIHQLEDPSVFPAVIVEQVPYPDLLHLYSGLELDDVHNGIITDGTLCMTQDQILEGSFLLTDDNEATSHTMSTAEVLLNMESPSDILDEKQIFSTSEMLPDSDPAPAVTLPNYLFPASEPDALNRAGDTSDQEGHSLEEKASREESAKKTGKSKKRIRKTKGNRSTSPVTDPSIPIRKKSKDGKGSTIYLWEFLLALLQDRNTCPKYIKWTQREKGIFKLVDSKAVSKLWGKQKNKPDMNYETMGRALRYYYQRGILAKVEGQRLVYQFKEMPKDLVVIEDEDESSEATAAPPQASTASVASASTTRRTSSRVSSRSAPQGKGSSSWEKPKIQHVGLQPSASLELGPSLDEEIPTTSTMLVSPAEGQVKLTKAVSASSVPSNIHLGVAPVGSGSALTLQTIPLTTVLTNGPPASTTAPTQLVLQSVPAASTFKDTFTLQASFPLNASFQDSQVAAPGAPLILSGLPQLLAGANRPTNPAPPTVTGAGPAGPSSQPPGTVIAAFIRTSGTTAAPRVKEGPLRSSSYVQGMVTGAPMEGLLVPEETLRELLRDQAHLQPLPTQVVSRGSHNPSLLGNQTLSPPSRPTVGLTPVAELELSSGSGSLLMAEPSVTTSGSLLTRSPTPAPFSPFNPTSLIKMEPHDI
Chain of CRX (O43186 whole entry): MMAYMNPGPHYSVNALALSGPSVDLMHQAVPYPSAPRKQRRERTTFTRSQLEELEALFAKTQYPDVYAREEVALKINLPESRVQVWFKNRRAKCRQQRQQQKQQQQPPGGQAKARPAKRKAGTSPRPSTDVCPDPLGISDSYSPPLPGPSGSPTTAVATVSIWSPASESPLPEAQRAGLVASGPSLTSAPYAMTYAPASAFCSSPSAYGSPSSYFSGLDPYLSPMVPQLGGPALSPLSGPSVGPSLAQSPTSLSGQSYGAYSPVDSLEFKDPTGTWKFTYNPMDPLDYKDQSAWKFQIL
Chain of SPIB (Q01892 whole entry): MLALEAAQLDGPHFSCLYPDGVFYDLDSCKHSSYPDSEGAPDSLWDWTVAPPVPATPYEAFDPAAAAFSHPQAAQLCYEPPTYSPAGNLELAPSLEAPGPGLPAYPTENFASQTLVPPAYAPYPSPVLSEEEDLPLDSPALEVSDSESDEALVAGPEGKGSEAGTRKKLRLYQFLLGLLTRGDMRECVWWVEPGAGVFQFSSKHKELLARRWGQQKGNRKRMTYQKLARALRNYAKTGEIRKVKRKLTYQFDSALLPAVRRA

Consider AATAAC, for which the binding signal with FLI1 was 1.31 fold enrichment (6-mer frequency, TF over GST control); with ELK1 it was 1.33 fold enrichment (6-mer frequency, TF over GST control); with GABPA it was 1.3 fold enrichment (6-mer frequency, TF over GST control); with ERG, 1.27 fold enrichment (6-mer frequency, TF over GST control); with ELF1, 1.23 fold enrichment (6-mer frequency, TF over GST control); with EHF it was 1.26 fold enrichment (6-mer frequency, TF over GST control). For the same sequence, the binding signal is 1.18 fold enrichment (6-mer frequency, TF over GST control) with SPI1; 1.37 fold enrichment (6-mer frequency, TF over GST control) with SPIB; 1.33 fold enrichment (6-mer frequency, TF over GST control) in the assay with ELK3; 1.25 fold enrichment (6-mer frequency, TF over GST control) with FEV; 1.3 fold enrichment (6-mer frequency, TF over GST control) with ETV5; 1.27 fold enrichment (6-mer frequency, TF over GST control) with HSF1. The binding signal in the assay with SPIC is 1.42 fold enrichment (6-mer frequency, TF over GST control); with ELF4 it was 1.32 fold enrichment (6-mer frequency, TF over GST control); with ELK4, 1.13 fold enrichment (6-mer frequency, TF over GST control); with ETV2, 1.31 fold enrichment (6-mer frequency, TF over GST control); in the assay with ELF3 it was 1.25 fold enrichment (6-mer frequency, TF over GST control); in the assay with CRX it was 1.32 fold enrichment (6-mer frequency, TF over GST control). In the assay with ETV1, the binding signal was 1.15 fold enrichment (6-mer frequency, TF over GST control).
